The values that follow come from PubChem BioAssay.

The nature of the experiment: small molecules captured by biotinylated probe aFSTL3 – biochemical, small-molecule microarray, fluorescence 635/667, stem cell growth factor project, primary screen (AID 1064).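 Also: measures binding of the biotinylated anti-FSTL3 antibody to printed compounds.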 To be noted: higher = more signal.
Consider `C=C(/C(=C/C[C@H](OC(C)=O)c1ccccc1OCCO)c1cc(C(=O)OC)ccc1OC)C(C)C`, for which the composite z-score is -0.243.
For `C[N+](C)(C)CCCC[C@@H]1NC(=O)[C@H]2C[C@@H](C(=O)NCCCCCCN)[C@@H](c3ccc(O)cc3)N2C1=O` the value was 0.239; for `COc1ccccc1CN1C(=O)c2ccccc2[C@](Cc2ccccc2I)(C(=O)NCC(F)(F)F)[C@@H]1c1ccc(CO)cc1`, 0.164.
For `O=C(NCc1ccccc1)[C@@H]1c2ccccc2C(=O)N(Cc2ccccc2C(F)(F)F)[C@H]1c1ccc(CO)cc1` the value was -0.234; for `COC(=O)[C@H](Cc1ccccc1)N1CC(/C=C/C2CC2)=C[C@H]1[C@H](O)Cc1ccccc1`, -0.284.
`CCOC(=O)C1=CC[C@@H](c2ccc(OCc3ccccc3)c(OC)c2)N(S(=O)(=O)c2ccc(C)cc2)[C@H]1c1ccc(SC)cc1` registered a composite z-score of 0.152.
`COc1cccc(/C=C/C=O)c1`: the composite z-score was found to be 0.278.
For `CC(=O)NCCCC[C@@H]1NC(=O)[C@H]2C[C@@H](C(=O)NCCCC[N+](C)(C)C)[C@@H](c3cccc(OCCO)c3)N2C1=O` the value was -0.188; for `O=C1C2C=CC(C(O)c3ccccc3)N(Nc3ccccc3F)C2C(=O)N1c1ccccc1` (centres undefined), -0.283; for `CCOC(=O)C[C@H]1[C@H](OC(=O)c2ccccc2-c2ccccc2)[C@@H](NC(=O)c2ccc(-c3ccccc3)cc2)c2cc(OCCCO)ccc2N1C(=O)c1ccc2ccccc2n1`, -0.405.
Under `CO[C@]12C=C(Br)[C@@H](C[C@@H]1c1cccc(C)c1)[C@@]1(CO1)C2=O` stands -0.233; under `[N-]=[N+]=Nc1ccccc1[C@@H]1OC(c2ccc(OCCCO)cc2)=N[C@]1(Cc1ccccc1)C(=O)NCC(O)CO` (some centres undefined), 1.45.
For `COc1ccc([Si](C)(C)[C@@H]2[C@@H](CCn3cc([C@H](O)c4ccccc4)nn3)O[C@]3(C(=O)N(Cc4ccc(N5CCC5=O)cc4)c4ccccc43)[C@H]2C)cc1` the value was 0.554; for `C=CCC(OC(C)=O)[C@@H]1[C@@H](N(Cc2ccc(-c3cccc(C(F)(F)F)c3)o2)C(=O)c2ccc(C)cc2)c2cc(OCCCO)ccc2N1C(=O)c1ccc2ccccc2c1` (some centres undefined), -0.302.
In turn, `C=CCC(OC(C)=O)[C@@H]1[C@@H](N(Cc2cccc3ccccc23)C(=O)Cc2ccc(F)cc2)c2cc(OCCCO)ccc2N1C(=O)c1ccc2ccccc2n1` (some centres undefined) gave a composite z-score of 0.258.
For `C[C@H]1NC(=O)[C@@]23C(=O)N[C@@H](Cc4ccccc4)C2[C@H](C)[C@@]2(C)O[C@H]2C3/C=C/C/C=C\CNC(=O)[C@H](Cc2ccccc2)NC1=O` (some centres undefined) the value was -0.536; for `CCCCCCCCCCC(O)C1C=CC2C(=O)N(C)C(=O)C2N1Nc1ccc([N+](=O)[O-])cc1[N+](=O)[O-]` (centres undefined), -0.222; for `NCCCCCCNC(=O)[C@@H]1C[C@@H]2C(=O)N[C@@H](CCCCN)C(=O)N2[C@@H]1c1cccc(OCCO)c1`, 1.06.
Under `N#Cc1ccc(C(O)C2C=CC3C(=O)N(c4ccccc4)C(=O)C3N2Nc2ccccc2)cc1` (centres undefined) stands 0.396; under `CC1=C([C@H](O)CCc2ccccc2)[C@H](CO)[C@@H]2C(=O)N(C)C(=O)[C@@H]2C1`, -0.0659; under `CCOC(=O)C1=CC[C@@H](c2cccc(Cl)c2)N(S(=O)(=O)c2ccc(C)cc2)C1`, 0.432.
Under `COCCOC(=O)N1C(=O)[C@@]2(c3cc(C#Cc4ccc(OC)cc4)ccc31)[C@H](C(=O)Nc1nc3ccccc3s1)[C@H]1C(=O)O[C@H](c3ccccc3)[C@H](c3ccccc3)N1[C@@H]2c1ccc(O)cc1` stands 0.0683; under `COc1ccc(C#Cc2ccc3c(c2)[C@]2(C(=O)N3)[C@H](c3ccc(O)cc3)N3[C@H](c4ccccc4)[C@H](c4ccccc4)OC(=O)[C@H]3[C@@H]2C(=O)O)cc1`, -0.789; under `CC(C)C[C@@H]1NC(=O)[C@@H]2C[C@H](C(=O)NCCCCCN)[C@H](c3ccc(O)cc3)N2C1=O`, 0.347.
`CN1C(=O)C2C=CC(C(O)c3ccc(F)cc3)N(Nc3ccccc3)C2C1=O` (centres undefined) returned a composite z-score of -0.12.
As to `CCC[C@@H]1C[C@@]1(CCC)[C@@H](NC(=O)OCc1ccccc1)c1ccc(-c2ccccc2)cc1`, the composite z-score stood at 0.49.
`COc1ccc(NC(=O)O[C@H]2[C@H](OC(=O)Nc3ccccc3)[C@H](OC(=O)Nc3ccccc3)[C@@H](OC)O[C@@H]2CO)cc1` yielded a composite z-score of 0.474.
For `CC(C)[Si](C#C[Si](C(C)C)(C(C)C)C(C)C)(O[C@H](C)c1cn([C@H](CO)Cc2ccccc2)nn1)C(C)C` the value was -0.311; for `[N-]=[N+]=NCc1ccccc1[C@@H]1OC(c2ccc(OCCCO)cc2)=N[C@]1(CCS(=O)(=O)c1ccccc1)C(=O)NCC(O)CO` (some centres undefined), 0.445.
